Screens: PubChem, National Center for Advancing Translational Sciences (NCATS)
DT40 TDP1 no CPT: qHTS for Inhibitors of human tyrosyl-DNA phosphodiesterase 1 (TDP1): qHTS in cells in absence of CPT; DT40 Tdp1-/- hTDP1 cells, no CPT, ATP luminescence, 48 h; Potency, µM (doses to about 46.2 µM), inactives show top-dose activity change, negative = growth inhibition, most hits filed as inhibitors; 420,000 tested, 15% active; note: potency is the fitted concentration of half-maximal effect; nearly all actives have a fitted effect of over 55% in size
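A cellular qHTS used chicken DT40 cells lacking endogenous Tdp1 but carrying stably transfected human TDP1. Compounds were applied without camptothecin, and cell growth kinetics were judged by ATP-dependent luminescence after ≥48 hr.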
HT1080-NT tox: kills 2HG-producing HT-1080-NT fibrosarcoma cells. HT-1080-NT fibrosarcoma viability, CellTiter-Glo ATP luminescence, 48 h. Potency, µM (doses to about 46.1 µM), for the others: top-dose activity, negative = less viability, hits mostly cytotoxic. 360,000 tested, 1.6% active;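 note: NT is the 2HG producing partner of a matched IDH1 knockdown line; potency is the fitted concentration of half-maximal effect; 0% = DMSO-treated cells and -100% = media-only wells without cells; nearly all actives have a fitted effect of over 55% in size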
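A 48-hour cytotoxicity screen used HT-1080-NT cells plated 2 hours before compound delivery. ATP-based CellTiter-Glo luminescence measured viability, normalized to DMSO and no-cell controls.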
IL1B secr inh: inflammasome signaling inhibition, IL-1 beta readout | THP-1 LPS/ATP IL-1B secretion, AlphaLISA, 16 h; active compounds read low | activity change, % at 57.5 µM | 360,000 tested, 4.7% active | AID 743279; in the data active = activity change below about -50%; inconclusive = mostly about -30% to -49%
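THP-1 cells pretreated 1 hr with compounds (up to 57.5 uM final), then stimulated with LPS (250 ng/mL final) plus ATP (1.25 mM final); secreted IL-1B measured by AlphaLISA after 16 hr, decreased signal indicating inhibition.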
ELG1 repair inh: blocks ELG1-dependent DNA repair in HEK293T cells | Potency, µM (top dose mostly 46.1 µM), without a hit: top-dose activity change, negative = inhibition, actives largely listed as inhibitors | AID 504467 | 330,000 tested, 2.3% active | HEK293T ELG1-luciferase reporter, luminescence, 16 h; DNA damage induced by 5-fluorouridine; note: potency is the fitted concentration of half-maximal effect; nearly all actives have a fitted effect of over 55% in size
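5-Fluorouridine DNA damage + compound/DMSO, 2,000 cells/well, 16 h, 37 °C/5% CO2. ONE-Glo, 30 min RT, luminescence. Readout = decrease in reporter signal.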
TDP1 cell CPT: growth inhibition of DT40 Tdp1-/-;hTDP1 cells with camptothecin (screen for TDP1 inhibitors); AID 686979; chicken DT40 Tdp1-/-;hTDP1 cells + 20 nM CPT, ATP luminescence, 48 h; 420,000 tested, 12% active; Potency, µM (highest dose often 46.2 µM), without a hit: at the highest dose activity change, negative = growth inhibition, most hits filed as inhibitors; note: potency is the fitted concentration of half-maximal effect; nearly all actives have a fitted effect of over 55% in size
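Cell growth measured by CellTiter-Glo luminescence after a minimum 48 h, 37 C compound exposure with 20 nM CPT in Tdp1-knockout DT40 cells stably expressing hTDP1, seeded 400/well; qHTS titration format.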
HT1080 IDH1KD tx: toxicity to HT-1080 IDH1 knockdown cells (counter line). HT-1080 IDH1 knockdown viability, ATP luminescence, 48 h. Potency, µM (titrated, usually from 46.1 µM), inactives show at the top dose activity, negative = toxicity, hits mostly cytotoxic. 360,000 tested, 2% active. AID 686971;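 note: potency is the fitted concentration of half-maximal effect; 0% = DMSO wells and -100% = cell-free medium wells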
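Using the IDH1-knockdown HT-1080 line run in the same batch and compound series as the NT line, viability after 48 h at 37 °C was determined by CellTiter-Glo luminescence and expressed as % activity.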
An asterisk follows results filed as active; i = inactive; ? = inconclusive; . = not tested or not shown; ! = repeats disagree; [ ] = remark or other dose. Shown are actives, neighbours in structure and some others; about 19% of the full set was active somewhere. Unless noted, calls come from the whole dose curve; as a rule, active = well fitted curve in the direction sought with a large enough effect; inconclusive = small, poorly fitted or top-dose-only effect, or another doubt; inactive = no such curve, though single readings can be large; an effect the other way counts as inactive or inconclusive. Unless noted, % is set by controls: 0 for no effect and ±100 for the full control effect.

SMILES | DT40 TDP1 no CPT | HT1080-NT tox | IL1B secr inh | ELG1 repair inh | TDP1 cell CPT | HT1080 IDH1KD tx
CSc1ccccc1-c1cnc(NC(C)=O)cn1 | -47% | ? | -26 | . | 2.6µM* | 22%
CC(C)c1nc2ccc(C(=O)NC(C)c3ccccc3)cc2o1 (stereo not drawn) | ? | . | . | . | -26% | .
CCn1c(C)c(C)c2cc(C(=O)NCC(C)c3ccccc3)ccc21 (stereo not drawn) | 29µM* | . | . | . | 16µM* | .
COc1cc(=O)n2c(c1C(=O)N(C)Cc1cscn1)CCN(C(=O)c1ccc(C)c(C)c1)CC2 | -3% | . | . | . | 7% | .
CC(=O)Nc1ccc(S(=O)(=O)N(CC(=O)Nc2cc(C)on2)Cc2ccc(F)cc2)cc1 | ? | 13% | 0 | ? | ? | -3%
CCN(CC)c1ccc(/C=C/C(=O)c2ccc(Br)cc2)cc1 | ? | -3% | -65* | 10% | 16µM* | -13%
COC(=O)c1c(SC)nc2ccccc2c1OCc1ccc(C)cc1C | 26µM* | . | . | . | ? | .
O=C(CN(C(=O)CNC(=O)c1cccs1)c1ccccc1)NC1CCCCC1 | 0% | -3% | 6 | 5% | 8% | -1%
Cc1ccc(CNC(=O)COC(=O)c2ccc(S(=O)(=O)NCc3ccco3)cc2)cc1 | 9% | -17%[9.24 µM] | 8 | 14% | -8% | -1%
Cc1ccc(N(CC(=O)NCc2ccco2)C(=O)CCC(=O)Nc2nccs2)c(C)c1 | -19% | 9% | 15 | 6% | 4% | 9%
CC(C)(C)n1nnnc1C(c1cccs1)N(Cc1ccc(Cl)cc1)CC1CCCO1 (stereo not drawn) | 16µM* | -26% | 0 | . | 21µM* | ?
O=S(=O)(NCC(c1ccco1)N1CCN(c2ccc(F)cc2)CC1)c1ccccc1 (stereo not drawn) | 21µM* | . | . | . | ? | .
CN(C(=O)CSc1nc2c(cnn2-c2ccccc2)c(=O)[nH]1)C1CCS(=O)(=O)C1 (stereo not drawn) | . | . | . | -21% | . | .
CN(C)c1ccc(-c2nnn(CC(=O)Nc3ccccc3N3CCOCC3)n2)cc1 | ? | 10% | -77* | 15µM* | ? | 0%
Cc1ccc(-c2cc(C(=O)N3CCN(c4ncccn4)CC3)c3ccccc3n2)cc1 | 16µM* | ? | -17 | ? | ? | ?
CCCN(CCC)c1nc(C#N)nc(N(CCC)CCC)n1 | ? | 22% | -7 | -20% | ? | 2%
C/C=C/c1ccc(OCCn2nnc3ccccc32)c(OC)c1 | 15µM* | -16% | 0 | ? | 18µM* | -4%
COc1ccc(/C=C2\SC(=O)N(CCNC(=O)Cc3coc4cc(C)ccc34)C2=O)cc1OC | ? | -18% | -3 | ? | ? | -25%
C(=Nn1cnnc1)c1ccc2c(c1)CCC2 | 10% | -1% | 3 | . | 11% | 4%
O=C(NCc1ccccn1)c1cnn(-c2ncc3c(n2)-c2ccccc2CC3)c1C1CC1 | ? | . | . | . | -17%[9.04 µM] | .
O=C(O)CC/C=C\CC[C@@H]1[C@@H](N2CCCCC2)[C@@H](O)C[C@@H]1OCc1ccc(-c2ccccc2)cc1 | ? | . | . | . | -16% | .
CCc1nc2c(OCC=C(C)C)cccn2c1N(C)C(=O)c1ccccc1F | 0.82µM* | ? | -69* | . | 0.73µM* | ?
O=[N+]([O-])c1ccc(Sc2cc[n+]([O-])c3ccccc23)c([N+](=O)[O-])c1 | 2.1µM* | 16µM* | -108* | ? | 2.6µM* | 18µM*
CCCCOc1ccc(-c2cn3ccccc3n2)cc1[N+](=O)[O-] | 26µM* | -22% | -11 | ? | ? | ?
c1cnc(N2CCN(c3ncnc4c3oc3ccccc34)CC2)nc1 | . | . | . | 6% | . | .
SMILES | DT40 TDP1 no CPT | HT1080-NT tox | IL1B secr inh | ELG1 repair inh | TDP1 cell CPT | HT1080 IDH1KD tx
Cc1ccc(Oc2nc3ccccn3c(=O)c2/C=C(\C#N)C(=O)Nc2c(C)n(C)n(-c3ccccc3)c2=O)c(C)c1 | 13µM* | -13% | 0 | 8% | ? | 0%
COc1ccc(-c2cc(=O)oc3c(C)c(OCC(=O)NCCCn4ccnc4)ccc23)cc1 | ? | 5% | -27 | ? | ? | 4%
Cc1cc2nccc(-c3ccncc3)n2n1 | -18% | 0% | 5 | 13µM* | ? | 1%
Cc1nc(SCC(=O)NC2CCS(=O)(=O)C2)c(C#N)c(C)c1C (stereo not drawn) | -9% | 1% | 0 | 0% | 1% | 1%
Cc1nc(C(=O)NC2CCCCC2)sc1C1(C)CC(c2cccc([N+](=O)[O-])c2)=NO1 (stereo not drawn) | 23µM* | 3% | 2 | ? | ? | 0%
Cc1ccc(-n2c3c(cc(C(=O)Nc4ccccc4C(N)=O)c2=O)C(=O)CC(C)(C)C3)cc1 | -24% | . | . | . | -1% | .
COc1ccccc1OCC(=O)N/N=C/c1cccc2cccnc12 | 21µM* | -4% | i | -16% | ? | -14%
O=S1(=O)N[C@H](Cc2ccccc2)COc2cccc(N3CCSCC3)c21 | -12% | ? | -9 | . | -21% | -20%
O=C(CCc1ccccc1)N(Cc1cccnc1)c1nc2ccc(F)cc2s1 | -6% | . | . | . | -23% | .
CCOC(=O)Cc1csc(NC(=O)c2cc(-c3ccncc3)nc3ccccc23)n1 | ? | 13%[9.24 µM] | 30 | ? | 16µM* | -10%
Cc1cc(C)c(C)c(S(=O)(=O)N2CCNCC2)c1C | -28% | -21% | 0 | 7% | -13% | -15%
COc1cccc(-c2cc3nc(-c4ccccc4)cc(N4CCN(C(=O)c5ccoc5)CC4)n3n2)c1 | 5.2µM* | -18% | -13 | . | 7.3µM* | ?
COc1cc(/C=C/C(=O)OC(C)C(=O)Nc2ccc(Cl)cn2)ccc1OC(F)F (stereo not drawn) | 0% | -1% | -52* | ? | 7% | 9%
CC(C)C[C@H]1CN=C(Nc2ccccc2)N1CC1CCCCCC1 | 21µM* | -18% | -6 | -18% | ? | -25%
COc1cccc(-n2ccn(CC(=O)Nc3ccccc3F)c(=O)c2=O)c1 | -21% | . | . | . | ? | .
CCCS(=O)(=O)NC(=O)C1(C)CCN(C(=O)c2cc(C(C)(C)C)nn2C)C1 (stereo not drawn) | -7% | 25% | -53* | . | 3% | 19%
